Measured potencies and affinities stand elsewhere. The source made the active and inactive calls. The rule behind the calls is not given here.
assay: HepG2 cell cytotoxicity, dose response, cytotoxicity control, dry powder samples (AID 720568); conditions: plate reader; series mostly up to 15 µM

SMILES | outcome
COC(=O)c1cn(C(=O)c2ccc(OC)cc2)c2ccccc12 | inactive
O=C(N/N=C/c1ccc(Cl)cc1)c1sccc1OCc1ccc(F)cc1 | inactive
CCOc1ccc(NC(=O)c2cc(OC)nc3ccccc23)cc1 | inactive
Cc1cc(NC(=O)CSc2nc(-c3ccco3)cc(C(F)(F)F)n2)no1 | inactive
CCN(CC)CCC(=O)Nc1cccc2c1C(=O)c1ccccc1C2=O | inactive
CCOc1ccc(S(=O)(=O)NCc2ccccn2)cc1NC(=O)c1ccccc1F | inactive
COc1ccc(NC(=O)C(=O)c2cn(CC(=O)N3CCCC3)c3ccccc23)cc1 | inactive
Cc1cc(C)cc(C(=O)N2CC(=O)Nc3ccccc32)c1 | inactive
CCC1=Nc2cc(C(=O)NCCCOC)ccc2Sc2ccccc21 | inactive
C/C(=N\NC(=O)c1c([N+](=O)[O-])c(C)nn1C)c1ccc(NC(=O)C2CCCC2)cc1 | inactive
CCN(CC)CCCNc1nc2cc(OC)c(OC)cc2c2nc(-c3ccccc3)nn12 | inactive
Cc1cccc(C)c1OCCNC(=O)C(=O)NCc1ccco1 | inactive
Cc1ccc(Oc2ccc(S(=O)(=O)N3CCOCC3)cc2C(N)=O)c(-n2nc3ccccc3n2)c1 | inactive
CCCOC(=O)c1[nH]c2c(c1C)C(=O)CC(c1cccs1)C2 (stereo not drawn) | inactive
Cc1cnc(NC(=O)c2cc(S(=O)(=O)N(C)C)ccc2N2CCCC2)s1 | inactive
CC(=O)c1cccc(NC(=O)CSc2ncc(C(=O)Nc3ccccc3)c(=O)n2C)c1 | inactive
COc1ccc2c(COC(=O)c3cccc(S(=O)(=O)NCC(C)C)c3)cc(=O)oc2c1 | inactive
CCOC(=O)COc1cccc2c(=O)n(CC(=O)NCc3ccccc3)ccc12 | inactive
COc1ccccc1OCC(=O)NNC(=O)c1ccoc1C | inactive

SMILES | outcome
Cc1cc(C)nc(/N=C(\N)Nc2ccc(OCc3ccccc3)cc2)n1 | inactive
O=C(Cc1ccccc1)c1nnc(-c2ccccc2)o1 | inactive
COc1ccc(-c2nnc(SCc3ccccc3)o2)cc1 | inactive
Cc1cc(=O)[nH]c(N/N=C/c2cc(C)n(CC(F)(F)F)c2C)n1 | inactive
CCCCOc1ccccc1C1CC(=O)NC2=C1C(=O)CCC2 (stereo not drawn) | inactive
Brc1ccc(CSc2nnc(-c3ccccc3)o2)cc1 | inactive
Cc1ccc(C(=O)c2cc([N+](=O)[O-])ccc2N2CCOCC2)cc1C | inactive
COc1cccc(N2CCN(C(=O)c3ccc(CS(=O)c4ccc(C)cc4)o3)CC2)c1 (stereo not drawn) | inactive
CC(=O)N1CCC(=O)c2cc3ccccc3cc21 | inactive
CCCNS(=O)(=O)c1cccc(C(=O)OCc2cc(=O)oc3cc(OC)ccc23)c1 | inactive
Cc1[nH][nH]c(=O)c1C(c1ccc(-c2ccc(Cl)c(Cl)c2)o1)c1c(C)[nH][nH]c1=O | inactive
Cc1ccc(/C=N/NC(=O)C2COc3ccccc3O2)s1 (stereo not drawn) | inactive
CCn1c2ccccc2c2cc(NC(=O)c3cc(OC)c(OC)c(OC)c3)ccc21 | inactive
CCOC(=O)c1ccc(Oc2cc(C)nc(SC)n2)cc1 | inactive
COc1ccccc1CSc1nnc(-c2ccccc2)o1 | inactive
COc1cc(Nc2c3c(nc4ccccc24)CCCC3)cc(OC)c1OC | inactive
COc1cc(-c2nnc(SCC3(c4ccc(Br)cc4)OCCO3)o2)cc(OC)c1OC | inactive
COc1ccccc1-c1nnc(SCc2ccccc2)o1 | inactive
Cc1ccc(CCC(=O)Nc2ncc(Cc3cc(Cl)ccc3Cl)s2)o1 | inactive

Source: PubChem BioAssay AID720568 (Broad Institute, 2013)
